Assay outcomes (PubChem BioAssay)
GDH-TPI counter – GDH-TPI coupled enzyme inhibition counter-screen; GDH-TPI coupled enzyme counterscreen, NADH absorbance; inhibition, % at 4.8 µM; 360,000 tested, 1.2% active; in the data active = inhibition above about 30%
PrP UTR inh – suppresses PrP 5' UTR mRNA reporter expression | cell-based PrP 5' UTR mRNA reporter, plate reader | inhibition, % (concentration not given with the values) | 340,000 tested, 0.35% active | AID 488862; in the data active = inhibition above about 52%
Mtb FBA inh – Mtb fructose-bisphosphate aldolase inhibition | 360,000 tested, 2.3% active | purified M. tuberculosis FBA, fluorescence read-out | AID 588726 | inhibition, % at 1 µM; in the data active = inhibition above about 27%
Target sequence (P9WQA3 whole entry, looked up): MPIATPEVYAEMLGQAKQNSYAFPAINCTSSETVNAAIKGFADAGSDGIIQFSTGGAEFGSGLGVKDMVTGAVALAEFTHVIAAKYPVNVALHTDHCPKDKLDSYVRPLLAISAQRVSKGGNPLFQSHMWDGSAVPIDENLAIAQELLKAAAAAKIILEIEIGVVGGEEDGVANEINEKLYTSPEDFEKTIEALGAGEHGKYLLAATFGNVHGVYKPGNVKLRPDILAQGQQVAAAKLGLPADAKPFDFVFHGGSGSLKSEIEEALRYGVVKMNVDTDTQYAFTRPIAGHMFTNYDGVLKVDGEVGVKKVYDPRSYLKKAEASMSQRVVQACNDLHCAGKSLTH
PrPC surface inh – inhibitors of human cell surface prion protein PrPC. P04156. TR-FRET read-out. 370,000 tested, 0.43% active. inhibition, % at 13.8 µM; in the data active = inhibition above about 24%
BJeLR viability – kills HRASV12-expressing BJeLR cells; 300,000 tested, 0.17% active; AID 1554; inhibition, % (no concentration beside the values); BJeLR (HRASV12) viability, CellTiter-Glo ATP luminescence, 48 h; in the data active = inhibition above about 50%
PfHsp40 rescue – restores yeast growth despite PfHsp40 toxicity; growth rescue, % at 12.5 µM; AID 504582; S. cerevisiae expressing PfHsp40, growth rescue, ATP luminescence; 340,000 tested, 0.68% active; in the data active = growth rescue above about 28%, passing the limit was not always enough;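 note: yeast W303a lacking pdr1 and pdr3 grown in galactose medium; growth measured after three days at 30 °C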
Large screens that a line does not name were inactive. Compounds with a hit are over-represented: about 4.5% of the library has one in this group of screens.

CC(=O)Nc1ccc(Nc2nc(C)c([N+](=O)[O-])c(N(C)c3ccccc3)n2)cc1	none
NS(=O)(=O)c1ccc(N2C(=O)C(=O)/C(=C(/O)c3ccccc3)C2c2ccc(Cl)cc2)cc1 (stereo unspecified)	GDH-TPI counter 39
CCCCCCCCNC(=O)C1CSCCS(=O)(=O)N1Cc1ccccc1 (stereo unspecified)	none (no result: GDH-TPI counter, PrP UTR inh, Mtb FBA inh, BJeLR viability, PfHsp40 rescue)
NC(=O)c1ccc(N2CCN(c3ccc(O)cc3)CC2)c([N+](=O)[O-])c1	none
Cc1nc(NC(=O)c2ccco2)sc1C(=O)O	none
CCc1ccc(S(=O)(=O)N(C(=O)c2ccncc2)c2ccc(OC(=O)c3ccncc3)cc2)cc1	PfHsp40 rescue 234
O=C(Nc1nc2ccc(F)cc2s1)C1=COCCO1	none
O=S1(=O)C=CCN1Cc1cn(Cc2cccc(Cl)c2)nn1	none (no result: GDH-TPI counter, PrP UTR inh, Mtb FBA inh, BJeLR viability, PfHsp40 rescue)
O=Cc1c(OCc2ccccc2)ccc2ccccc12	PfHsp40 rescue 100
N#Cc1c(C(F)(F)F)cc(=O)n2c1[nH]c1ccccc12	Mtb FBA inh active
O=C(N/N=C/c1ccc2c(c1)OCO2)c1ccccn1	GDH-TPI counter 41
COc1ccc(-c2nc(C#N)c(NCc3ccccc3Cl)o2)cc1	none
CCCCOC(=O)c1cc(-c2ccc(/C=N/n3cnnc3)o2)ccc1Cl	GDH-TPI counter 31.5
CC(C)CNC(=O)c1ccc(NC(=O)c2ccccc2[N+](=O)[O-])cc1	none
O=C(O)c1cc(NN=C2c3ccccc3-c3ccccc32)ccc1Cl	PfHsp40 rescue 138
S=C(NCc1ccco1)Nc1ccc(Cl)c(Cl)c1	PfHsp40 rescue 36.2
O=C(Nc1nc2ccccc2[nH]1)c1ccccc1OC(F)F	none
O=C(Nc1ccc2c(c1)OCCO2)C1C(=O)Nc2ccccc2C(=O)N1C1CCCCC1 (stereo unspecified)	none (no result: GDH-TPI counter, PrP UTR inh, Mtb FBA inh, BJeLR viability, PfHsp40 rescue)
CC1(C)Cc2c(c(=S)nc(-c3ccccc3)n2CCOCCO)CO1	none
Cc1nn(C)c(C)c1/C=C(\C#N)S(=O)(=O)c1ccc(F)cc1	GDH-TPI counter 33 (no result: PrP UTR inh, BJeLR viability, PfHsp40 rescue)
CC(=O)c1sc(NC(=O)c2ccco2)nc1-c1ccccc1	none (no result: PrPC surface inh)
COc1ccc(-c2cc3ccc(OCC(=O)NCC4CCC(C(=O)O)CC4)cc3oc2=O)cc1 (stereo unspecified)	GDH-TPI counter 42, Mtb FBA inh 178
CC(Oc1ccccc1)C(=O)NC1C(=O)N2C1SC(C)(C)C2C(=O)O (stereo unspecified)	none
CCOC(=O)[C@]12Cc3cc(OC)ccc3[C@H]1N(C)C(=O)c1ccccc12	none (no result: GDH-TPI counter, PrP UTR inh, Mtb FBA inh, BJeLR viability, PfHsp40 rescue)
CC(C)c1ccc2oc(-c3ccc(N)cc3)nc2c1	Mtb FBA inh 191.2
CCN1CCN(c2ccc(Cl)cc2NC(=O)c2ccc(-n3nc(C)cc3C)cc2)CC1	none (no result: BJeLR viability)
O=C(Nc1ccccc1)n1ccc2ccc(-c3ccc4cc[nH]c4c3)cc21	none (no result: GDH-TPI counter, PrP UTR inh, Mtb FBA inh, BJeLR viability, PfHsp40 rescue)
Cc1cc(=O)oc2c(CN3CCN(CCO)CC3)c(O)ccc12	Mtb FBA inh active
CC(C)(C)c1ccc(C(=O)O)c(C(=O)c2ccc(C(=O)O)cc2)c1	none
Cc1cccc(N2CCC(N3CCN(C4CCCCC4)C(CCO)C3)CC2)c1C (stereo unspecified)	none
CCOC(=O)c1nc(Nc2ccc(C)cc2)c2ccccc2n1	GDH-TPI counter 34
CCOC(=O)Cc1nnc(NC(=O)COc2ccc(F)cc2)s1	none
O=c1[nH]cnc2sc3c(c12)CN(Cc1ccccc1)CC3	Mtb FBA inh 52.2 (no result: PrPC surface inh)
CCOc1ccc(Nc2nc3ccccc3n3cnnc23)cc1	GDH-TPI counter 32
COc1ccc(NC(=O)Nc2ccc3c(c2)C(=O)N([C@H](C)CO)C[C@H](C)[C@@H](CN(C)C(=O)Nc2ccc(C(F)(F)F)cc2)O3)cc1	none (no result: BJeLR viability)
O=C(c1ccco1)N1CCN(Cc2cc(=O)oc3cc(O)ccc23)CC1	Mtb FBA inh active (no result: BJeLR viability)
CCOc1ccc2[nH]c(C(=O)N/N=C/c3ccc(OC)cc3)cc2c1	GDH-TPI counter 55
Cc1ccc(S(=O)(=O)Cc2ccc(C(=O)N3CCN(c4cccc(C)c4C)CC3)o2)cc1	PfHsp40 rescue 40.5
COc1cc(OC)cc(C(=O)Nc2ccc(-c3nc4ccccc4o3)cc2)c1	none
CCCc1cc(=O)oc2c3c(cc(OCC(=O)N4CCC(C(=O)O)CC4)c12)OC(C)(C)CC3	Mtb FBA inh active (no result: PrP UTR inh, BJeLR viability, PfHsp40 rescue)
CSC(=NC#N)N1CCN(c2ccc(Cl)cc2)CC1	none
COc1ccccc1NC(=O)c1c[nH]c2ccccc12	none
COc1ccc([N+](=O)[O-])cc1NC(=O)C(C)OC(=O)Cn1[nH]c(=O)c2ccccc2c1=O (stereo unspecified)	none
O=C(N/N=C/c1cc2c(cc1Br)OCO2)c1ccccn1	GDH-TPI counter 31 (no result: PrP UTR inh, PfHsp40 rescue)
O=C1N=C(N2CCCC2)S/C1=C\c1ccccc1	GDH-TPI counter 54
Cc1ccc(NC(=O)CCN2C(=O)NC3(CCCC3)C2=O)cc1	none (no result: BJeLR viability)
CC(=O)Nc1c(-c2ccc(F)cc2)nc2ccccn12	none
COc1ccc(C2=NCCn3cccc32)c(OC)c1	GDH-TPI counter 49
Cc1c(C(=O)OCC(=O)N2C(C)CCCC2C)oc2ccccc12 (stereo unspecified)	none
COc1ccc(/C=N/Nc2nc(C)c([N+](=O)[O-])c(N(C)c3ccccc3)n2)cc1OC	GDH-TPI counter 45
COc1ccc(/C(O)=C(\C#N)c2nc3ccccc3n2C)cc1OC	GDH-TPI counter 51
CCN1CCOC(CC(=O)Nc2cccc([N+](=O)[O-])c2)C1=O (stereo unspecified)	none (no result: PrP UTR inh, PfHsp40 rescue)
COc1ccc2c(c1)c(=O)oc1cc(OCC(=O)N3CCCC(C)C3)ccc12 (stereo unspecified)	Mtb FBA inh 116.0
Cc1cc(C)n2cc(CSc3nnnn3-c3ccccc3)nc2n1	none
O=C(NNC(=O)c1cc(Cl)ccc1O)c1cccc(S(=O)(=O)N2CCOCC2)c1	PfHsp40 rescue 474.8
N=c1oc2ccccc2cc1-c1nc(-c2ccc(Cl)cc2)cs1	PfHsp40 rescue 86
Cc1ccccc1-n1c(=O)c(C#N)cc2c(=O)n3ccccc3nc21	Mtb FBA inh active
O=C(O)CCNC(=O)/C(=C\C=C\c1ccccc1)NC(=O)c1ccccc1	GDH-TPI counter 53
Cc1cc(C)cc(-n2ncc3c2CCCC3NC(=O)CCN2CCCC2=O)c1 (stereo unspecified)	none
Cc1cc(C)cc(Cn2c3ccc(NC(=O)NCc4ccccc4)cc3c(=O)n2C)c1	Mtb FBA inh 172 (no result: PrP UTR inh, BJeLR viability, PfHsp40 rescue)
COc1cccc(/C=C2\SC(N3CCC(C)CC3)=NC2=O)c1OC	none
